From publication PMC5540273 (PLoS ONE, 2017)

Key:
Conditions in all cases: concentration: 1 μM, replicates: in singlicate; n = 1
SRPK2 = test system: SRPK2
SRPK3 = test system: SRPK3
STK16 = test system: STK16
STK33 = test system: STK33
STK35 = test system: STK35
STK36 = test system: STK36
STK39 = test system: STK39
SYK = test system: SYK
SgK110 = test system: SgK110
TAK1 = test system: T1, TAK1
T1 construct: gene MAP3K7

TAOK1 = test system: TAOK1
TAOK2 = test system: TAOK2
TAOK3 = test system: TAOK3
TBK1 = test system: TBK1
TEC = test system: TEC
TESK1 = test system: TESK1
TGFBR1 = test system: TGFBR1
TGFBR2 = test system: TGFBR2
TIE1 = test system: TIE1
TIE2 = test system: T2, TIE2
T2 construct: gene TEK
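Further: KINOMEscan kinase panel screen.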

Row | SMILES | %Inh (SRPK2) | %Inh (SRPK3) | %Inh (STK16) | %Inh (STK33) | %Inh (STK35) | %Inh (STK36) | %Inh (STK39) | %Inh (SYK) | %Inh (SgK110) | %Inh (TAK1) | %Inh (TAOK1) | %Inh (TAOK2) | %Inh (TAOK3) | %Inh (TBK1) | %Inh (TEC) | %Inh (TESK1) | %Inh (TGFBR1) | %Inh (TGFBR2) | %Inh (TIE1) | %Inh (TIE2)
1 | COC(=O)c1cccc(NC(=O)NC2CCN(c3ccnc(Nc4ccc(OC)cc4)n3)C2)c1 (stereo not shown) [GSK1379746] | 28% | 0% | 8% | 0% | 0% | 0% | 5% | 0% | 0% | 0% | 0% | 0% | 0% | 0% | 14% | 13% | 41% | 0% | 0% | 0%
2 | c1ccc(-c2ccnc3[nH]ccc23)cc1 [SB-693578] | 7% | 0% | 44% | 0% | 32% | 0% | 33% | 0% | 0% | 11% | 0% | 0% | 0% | 11% | 5% | 43% | 0% | 10% | 0% | 0%
3 | Cc1c(Cn2c3ccccc3n3c(=O)cc(N4CCOCC4)nc23)cccc1C(F)(F)F [GSK2306394] | 0% | 0% | 11% | 6% | 0% | 0% | 0% | 5% | 0% | 0% | 0% | 0% | 0% | 13% | 1% | 0% | 0% | 10% | 6% | 0%
4 | COc1ccc(Nc2nccc(-c3ccc(NC(=O)c4cc5cc(F)ccc5[nH]4)cc3)n2)cc1 [GSK1229496] | 14% | 7% | 2% | 0% | 0% | 0% | 0% | 8% | 0% | 0% | 0% | 0% | 0% | 11% | 0% | 7% | 9% | 0% | 0% | 0%
5 | Cc1ccc(NC(=O)Nc2ccccc2F)cc1-c1ccc(C(=O)Nc2ccncc2)cc1 [GSK1398477] | 0% | 28% | 11% | 8% | 21% | 6% | 0% | 44% | 0% | 0% | 0% | 0% | 0% | 13% | 24% | 2% | 0% | 13% | 35% | 0%
6 | COc1cc2ncnc(Nc3cccc(Br)c3)c2cc1OC.Cl [GI230329] | 40% | 0% | 0% | 0% | 0% | 0% | 5% | 13% | 17% | 0% | 0% | 0% | 0% | 7% | 0% | 31% | 1% | 0% | 0% | 0%
7 | Nc1nccc(-c2c(-c3ccc(F)cc3)ncn2C2CCN(Cc3ccccc3)CC2)n1 [SB-219980] | 0% | 0% | 0% | 33% | 79% | 29% | 0% | 0% | 0% | 7% | 31% | 0% | 10% | 0% | 0% | 0% | 7% | 12% | 1% | 0%
8 | CNc1cc(-c2ccc3c(N)n[nH]c3c2)nc(N)n1 [GSK2224810] | 1% | 0% | 19% | 0% | 6% | 0% | 0% | 7% | 0% | 26% | 56% | 0% | 9% | 9% | 15% | 0% | 36% | 47% | 0% | 0%
